Rows were chosen to be rich in hits. Some 3.4% of all compounds tested hit in one or more screens of this group.
NTR1 agonist – agonists of human NTR1, primary screen, imaging, U2OS cells, beta-arrestin-GFP, high content; Neurotensin receptor type 1 (Homo sapiens), P30989; 0.17% of 330,000 active; activation, % at 20 µM; NTR1-U2OS beta-arrestin-GFP spot imaging, agonist mode;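 active = activation at or above 40% of the spot to cytoplasm intensity ratio, with at least 20 cells analyzed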
Target sequence (P30989 whole entry, looked up): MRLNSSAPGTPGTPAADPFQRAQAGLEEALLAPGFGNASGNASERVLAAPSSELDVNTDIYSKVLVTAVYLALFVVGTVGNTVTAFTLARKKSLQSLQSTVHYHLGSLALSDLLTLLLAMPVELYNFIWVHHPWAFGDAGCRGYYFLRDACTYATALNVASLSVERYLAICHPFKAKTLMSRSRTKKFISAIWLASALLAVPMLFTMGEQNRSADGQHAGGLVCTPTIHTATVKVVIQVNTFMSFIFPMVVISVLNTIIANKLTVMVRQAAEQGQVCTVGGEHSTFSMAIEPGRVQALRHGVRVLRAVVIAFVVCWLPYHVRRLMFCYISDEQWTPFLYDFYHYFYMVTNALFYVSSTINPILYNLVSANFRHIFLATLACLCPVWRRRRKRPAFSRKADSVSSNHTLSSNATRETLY
MEKK3 PB1 HTS – modulators of MEKK3-MEK5 PB1 binding, primary screen, biochemical, wildtype MEKK3, multiplex bead flow cytometry, Alexa488-MEK5; Mitogen-activated protein kinase kinase kinase 3 (Homo sapiens), Q99759; binding response (% of control), % at 10 µM; bead-based flow cytometry, Alexa488-MEK5 binding to MEKK3; actives lie on both sides; 0 = blocked by unlabeled MEK5, 100 = vehicle; 1.4% of 290,000 active; AID 1529, 2009;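 active = binding response more than 3 SD above or below the average of its plate-row segment, actives on both sides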;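 note: Alexa488 bead fluorescence after subtracting the streptavidin-only scavenger bead signal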
MEKK2 mut-MEK5 – MEK5 binding signal on mutant MEKK2 PB1, primary screen, biochemical, multiplex bead flow cytometry, Alexa488-MEK5 | Alexa488-MEK5 binding to MEKK2 mutant | percent response, % at 10 µM | 0.35% of 290,000 active | AID 1530, 2009; in the data active = percent response above about 24%, passing the limit was not always enough
ANO1 activ – TMEM16A chloride channel activators or potentiators, primary screen, cell-based, HTS. Anoctamin-1 (Mus musculus), Q8BHY3. HEK293 TMEM16A/YFP-H148Q/I152L, iodide quench fluorescence; hits give low values. B-score at 10 µM. 0.3% of 340,000 active;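 active = fluorescence-ratio B-score plate-corrected deviation score at least 3 library SD below zero, with starting fluorescence score within 5 deviations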;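 note: channel opened by trigger with iodide after compound preincubation; score built on the fluorescence ratio of max minus min over baseline; more negative score means more quench and so TMEM16A activation or potentiation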
TMEM16A inh – TMEM16A chloride channel inhibitors, primary screen, cell-based, HTS. Anoctamin-1 (Mus musculus), Q8BHY3. HEK293 TMEM16A/YFP iodide influx fluorescence, ionomycin. normalized B-score (activity score, 25-100; higher = stronger inhibition) at 10 µM. 1.2% of 310,000 active;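 active = ratio plate-corrected score three or more library SD toward inhibition, starting fluorescence score within five deviations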;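 note: score derived from kinetic fluorescence span divided by baseline fluorescence per well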
MEKK2wt PB1 HTS – modulators of MEK5 binding to wildtype MEKK2, primary screen, biochemical, multiplex bead flow cytometry, Alexa488-MEK5. Mitogen-activated protein kinase kinase kinase 2 (Homo sapiens), Q9Y2U5. binding response (% of control), % at 10 µM. AID 1531, 2009. Alexa488-MEK5 binding to MEKK2 WT; actives lie on both sides. 1.1% of 290,000 active; in the data active = binding response below about 67% or above about 130%
Numbers stand for hits; ! = a repeat was not active; [ ] = remark or other dose.

For CN1CC[C@]2(c3cccc(O)c3)Cc3nc4ccccc4cc3C[C@H]2C1 the results were MEKK3 PB1 HTS 62.0![inhibitor], MEKK2 mut-MEK5 inactive and MEKK2wt PB1 HTS inactive.
`CCOc1ccc(-c2c(C)n(-c3ccc(OCC)cc3)c3[n+]2CCCCC3)cc1` gave NTR1 agonist inactive, MEKK3 PB1 HTS inactive, MEKK2 mut-MEK5 inactive, ANO1 activ inactive, TMEM16A inh 25 and MEKK2wt PB1 HTS inactive.
For Cc1ccc(-c2cc(-c3ccc(C)cc3)[n+](-c3ccccc3)c(-c3ccc(C)cc3)c2)cc1 the results were NTR1 agonist inactive, ANO1 activ inactive and TMEM16A inh 100.
CC(=O)N1CCCSC1=Nc1ccccc1 was read as NTR1 agonist inactive, MEKK3 PB1 HTS inactive, MEKK2 mut-MEK5 inactive, ANO1 activ -29.8, TMEM16A inh inactive and MEKK2wt PB1 HTS inactive.
`O=C(Cn1ncc2c3ccccc3n(Cc3ccccc3F)c2c1=O)N1CCC2(CC1)OCCO2` gave NTR1 agonist inactive, MEKK3 PB1 HTS inactive, MEKK2 mut-MEK5 inactive, ANO1 activ -20.6, TMEM16A inh inactive and MEKK2wt PB1 HTS inactive.
`CCOC(=O)c1ccc(-[n+]2c(-c3ccccc3)cc(-c3ccccc3)cc2-c2ccccc2)cc1` gave NTR1 agonist inactive, ANO1 activ -13.6 and TMEM16A inh inactive.
CCN1C[C@]2(COC)CC[C@H](O)[C@@]34C5C[C@H]6[C@H](O)C5[C@](O)(C[C@H]6OC)[C@@H]([C@H](OC)C23)[C@@H]14 (stereo partly specified) was read as NTR1 agonist inactive, MEKK3 PB1 HTS inactive, MEKK2 mut-MEK5 inactive, TMEM16A inh inactive and MEKK2wt PB1 HTS inactive.
Clc1ccccc1C1NCc2ccccc2-n2cccc21 (stereo unspecified) was read as NTR1 agonist inactive, MEKK3 PB1 HTS inactive, MEKK2 mut-MEK5 inactive, ANO1 activ inactive, TMEM16A inh inactive and MEKK2wt PB1 HTS inactive.
Screening CCOC(=O)c1cccc(-[n+]2c(-c3ccccc3)cc(-c3ccccc3)cc2-c2ccccc2)c1 returned NTR1 agonist inactive, ANO1 activ -5.64 and TMEM16A inh inactive.
`Cn1cccc1CN1CCN(C(=O)COc2ccccc2)CC1` gave NTR1 agonist inactive, MEKK3 PB1 HTS inactive, MEKK2 mut-MEK5 inactive, ANO1 activ inactive, TMEM16A inh inactive and MEKK2wt PB1 HTS inactive.
CCCCCc1nc2c(c(=O)c3ccccc3n2C)c(=O)n1C1CCCCCC1 was read as NTR1 agonist inactive, MEKK3 PB1 HTS inactive, MEKK2 mut-MEK5 inactive, ANO1 activ -11.1, TMEM16A inh inactive and MEKK2wt PB1 HTS inactive.
Screening O=c1[nH]cnc2nc(-c3ccc(N(CCCl)CCCl)cc3)[nH]c12 returned ANO1 activ inactive.
`CC1(C)OC(c2ccccc2)=C/C(=C/C=C2C(=O)NC(=S)NC2=O)O1` gave NTR1 agonist inactive, MEKK3 PB1 HTS 73.0[inhibitor], MEKK2 mut-MEK5 inactive, TMEM16A inh inactive and MEKK2wt PB1 HTS -5.0[inhibitor].
For CCOC(=O)CC(SP1(=S)OCC2(CC=CCC2)CO1)C(=O)OCC (stereo unspecified) the results were ANO1 activ inactive.
Screening COc1cc2c3cc1Oc1c(OC)c(OC)cc4c1[C@H](Cc1ccc(cc1)Oc1cc(ccc1O)C[C@H]3N(C)CC2)N(C)CC4 returned NTR1 agonist inactive and ANO1 activ inactive.
Screening CC(C)c1ccc(N2C(=O)NC(=O)/C(=C/C=C/c3ccco3)C2=O)cc1 returned MEKK3 PB1 HTS inactive, MEKK2 mut-MEK5 inactive, ANO1 activ inactive, TMEM16A inh inactive and MEKK2wt PB1 HTS 60.0[inhibitor].
Screening Cc1ccccc1C(=O)N1CC1C (stereo unspecified) returned ANO1 activ inactive.
Screening CC/C(=N\Nc1ccccc1)c1c(O)[nH]c(=O)[nH]c1=O returned NTR1 agonist inactive, MEKK3 PB1 HTS inactive, MEKK2 mut-MEK5 inactive, ANO1 activ inactive, TMEM16A inh inactive and MEKK2wt PB1 HTS inactive.
`Cn1ncnc2c(=O)n(C)c(=O)nc1-2` gave NTR1 agonist inactive, MEKK3 PB1 HTS inactive, MEKK2 mut-MEK5 inactive, ANO1 activ inactive, TMEM16A inh 25 and MEKK2wt PB1 HTS inactive.
For Cc1cccc(C)c1NC(=O)c1cccn(Cc2ccc3c(c2)OC(F)(F)O3)c1=O the results were NTR1 agonist inactive, MEKK3 PB1 HTS inactive, MEKK2 mut-MEK5 inactive, ANO1 activ inactive, TMEM16A inh 25 and MEKK2wt PB1 HTS inactive.
`CCCC(C)C1C(C#N)=C(N)Oc2c1c(=O)oc1ccccc21` (stereo unspecified) gave NTR1 agonist inactive, MEKK3 PB1 HTS inactive, MEKK2 mut-MEK5 inactive, ANO1 activ inactive, TMEM16A inh 100 and MEKK2wt PB1 HTS inactive.
Screening CCCC1C(C#N)=C(N)Oc2c1c(=O)oc1ccccc21 (stereo unspecified) returned NTR1 agonist inactive, MEKK3 PB1 HTS inactive, MEKK2 mut-MEK5 inactive, ANO1 activ inactive, TMEM16A inh inactive and MEKK2wt PB1 HTS inactive.
For CCN(CC)C(=O)c1ccc(NC(=O)c2cccc(S(=O)(=O)N3CCN(Cc4ccccc4)CC3)c2)cc1 the results were NTR1 agonist inactive, ANO1 activ inactive and TMEM16A inh 25.
For Oc1ccccc1CN(CCc1ccccc1)Cc1ccccc1 the results were NTR1 agonist inactive, MEKK3 PB1 HTS inactive, MEKK2 mut-MEK5 inactive, ANO1 activ inactive, TMEM16A inh inactive and MEKK2wt PB1 HTS inactive.
`C[N+](C)(C)CC#CCN1CCCC1=O` gave NTR1 agonist inactive, MEKK3 PB1 HTS inactive, MEKK2 mut-MEK5 inactive, ANO1 activ -7.93, TMEM16A inh inactive and MEKK2wt PB1 HTS inactive.
`CCCCCCN1CCN(c2ccc(Cl)cc2)CC1` gave NTR1 agonist inactive, MEKK3 PB1 HTS inactive, MEKK2 mut-MEK5 inactive, ANO1 activ inactive, TMEM16A inh inactive and MEKK2wt PB1 HTS inactive.
For Cc1oc(-c2cccs2)nc1CSCC(=O)N1CCC2(CC1)OCCO2 the results were NTR1 agonist inactive, MEKK3 PB1 HTS inactive, MEKK2 mut-MEK5 inactive, ANO1 activ inactive, TMEM16A inh inactive and MEKK2wt PB1 HTS inactive.
CN(C)c1ccc(-[n+]2c(-c3ccccc3)cc(-c3ccccc3)cc2-c2ccccc2)cc1 was read as NTR1 agonist inactive, MEKK3 PB1 HTS inactive, MEKK2 mut-MEK5 inactive, ANO1 activ inactive and MEKK2wt PB1 HTS inactive.
